# Data from the supplement of paper PMC6555819.
# Legend:
# Assay in all cases: PBM binding z-score (relative to random genomic background probes); higher = stronger binding; sequences stand for … in GC…GCGATTGACAGCGTAGAATGAAGG
# [1] = test system: RARb homodimer (NR concentration 270 nM)
# How it was run: (§1)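 Custom Agilent 4×180K protein-binding microarrays carried double-stranded probes. Their 34-nt variable regions held direct-repeat seeds, single-nucleotide variants, half-site ablations and random human genomic background sequences. Arrays were incubated 1 h with ligand-free nuclear receptor dimers in PBS pH 7.4, 2% milk, 0.02% Triton X-100, 1 mM DTT, 0.2 mg/mL BSA and 0.4 mg/ml salmon testes DNA. Antibodies against each partner (one per run) detected binding, and scanned fluorescence was regression-normalized. Binding z-scores use random background probes as reference.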
# [2] = test system: RARg:RXRa (NR concentration 270 nM, RXRa partner concentration 90 nM)
# How it was run: as §1
# [3] = test system: RARg homodimer (NR concentration 270 nM)
# How it was run: as §1
# [4] = test system: RXRa DBDmut IVT, anti-RXR (DBD mutation: RXRa K156A/R161A, NR concentration 90 nM)
# How it was run: as §1
# [5] = test system: RXRa homodimer (NR concentration 180 nM)
# How it was run: as §1
# [6] = test system: THRa:RXRa (NR concentration 90 nM, RXRa partner concentration 90 nM)
# How it was run: as §1
# [7] = test system: THRa homodimer (NR concentration 90 nM)
# How it was run: as §1
# [8] = test system: VDR:RXRa (NR concentration 270 nM, RXRa partner concentration 90 nM)
# How it was run: as §1
# [9] = test system: VDR homodimer (NR concentration 270 nM)
# How it was run: as §1
sequence,measurement,setting,value
TCGAGTAGGTTAGTCGGGGCATGCAGCCAACATA,PBM binding z-score,[1],0.498
same,PBM binding z-score,[2],-0.0315
same,PBM binding z-score,[3],-0.00519
same,PBM binding z-score,[4],0.0884
same,PBM binding z-score,[5],0.113
same,PBM binding z-score,[6],0.978
same,PBM binding z-score,[7],-0.26
same,PBM binding z-score,[8],1.24
same,PBM binding z-score,[9],-0.157
TCTTGTAGATCAATAGAGGTTAATAAAGTGCGCT,PBM binding z-score,[1],1.15
same,PBM binding z-score,[2],0.715
same,PBM binding z-score,[3],0.545
same,PBM binding z-score,[4],0.551
same,PBM binding z-score,[5],1.33
same,PBM binding z-score,[6],2.36
same,PBM binding z-score,[7],-0.525
same,PBM binding z-score,[8],1.84
same,PBM binding z-score,[9],0.459
TCGTGTAGATCAAGCAGGTTAAGAAAGCCTGAGT,PBM binding z-score,[1],-0.0651
same,PBM binding z-score,[2],-0.125
same,PBM binding z-score,[3],-0.344
same,PBM binding z-score,[4],0.445
same,PBM binding z-score,[5],0.247
same,PBM binding z-score,[6],0.168
same,PBM binding z-score,[7],-0.744
same,PBM binding z-score,[8],0.56
same,PBM binding z-score,[9],-0.0255
GCCGCTAGGTCAGGTTGGTCAGCTAACGGGTACG,PBM binding z-score,[1],2.77
same,PBM binding z-score,[2],2.62
same,PBM binding z-score,[3],3.67
same,PBM binding z-score,[4],0.508
same,PBM binding z-score,[5],1.1
same,PBM binding z-score,[6],1.81
same,PBM binding z-score,[7],0.524
same,PBM binding z-score,[8],0.54
same,PBM binding z-score,[9],0.312
GATACAGGGTCTAGGCCAGAGTACGCGTATTGAT,PBM binding z-score,[1],-0.143
same,PBM binding z-score,[2],0.0579
same,PBM binding z-score,[3],0.175
same,PBM binding z-score,[4],-0.382
same,PBM binding z-score,[5],-0.304
same,PBM binding z-score,[6],-0.508
same,PBM binding z-score,[7],-0.824
same,PBM binding z-score,[8],-0.508
same,PBM binding z-score,[9],0.154
CGTCAAAGTTCAAGGTAACGTATCAGAAAGCAGC,PBM binding z-score,[1],3.97
same,PBM binding z-score,[2],5.22
same,PBM binding z-score,[3],6.45
same,PBM binding z-score,[4],4.52
same,PBM binding z-score,[5],4.44
same,PBM binding z-score,[6],3.06
same,PBM binding z-score,[7],1.44
same,PBM binding z-score,[8],3.97
same,PBM binding z-score,[9],3.38
TCATATGGGTAAACAGGTGAAAGTCCGTAAGTTA,PBM binding z-score,[1],0.47
same,PBM binding z-score,[2],0.0718
same,PBM binding z-score,[3],-0.135
same,PBM binding z-score,[4],0.95
same,PBM binding z-score,[5],0.566
same,PBM binding z-score,[6],0.434
same,PBM binding z-score,[7],-0.368
same,PBM binding z-score,[8],0.583
same,PBM binding z-score,[9],-0.103
ATATGTAGGTTACTTCCGGGTCATTCAGGCTATG,PBM binding z-score,[1],3.02
same,PBM binding z-score,[2],3.9
same,PBM binding z-score,[3],2.02
same,PBM binding z-score,[4],1.23
same,PBM binding z-score,[5],3.02
same,PBM binding z-score,[6],3.91
same,PBM binding z-score,[7],2.57
same,PBM binding z-score,[8],3.93
same,PBM binding z-score,[9],2.58
TCATATAGGTAATGGTGAAAGTCGAACGATATGA,PBM binding z-score,[1],-0.191
same,PBM binding z-score,[2],0.377
same,PBM binding z-score,[3],0.547
same,PBM binding z-score,[4],0.843
same,PBM binding z-score,[5],0.587
same,PBM binding z-score,[6],-0.0618
same,PBM binding z-score,[7],-0.634
same,PBM binding z-score,[8],0.243
same,PBM binding z-score,[9],-0.582
TTACCAAGGTGAAGGCCGTTGATCCCTCTGTAGA,PBM binding z-score,[1],0.648
same,PBM binding z-score,[2],0.161
same,PBM binding z-score,[3],0.236
same,PBM binding z-score,[4],-0.411
same,PBM binding z-score,[5],0.286
same,PBM binding z-score,[6],1.57
same,PBM binding z-score,[7],0.252
same,PBM binding z-score,[8],-0.121
same,PBM binding z-score,[9],-0.421
ATCGAAAGGTCGAAGGTGAGTATTCCCACCCGAA,PBM binding z-score,[1],2.4
same,PBM binding z-score,[2],4.36
same,PBM binding z-score,[3],3.76
same,PBM binding z-score,[4],1.17
same,PBM binding z-score,[5],5.41
same,PBM binding z-score,[6],2.13
same,PBM binding z-score,[7],0.00651
same,PBM binding z-score,[8],2.58
same,PBM binding z-score,[9],0.282
AGTCAAAGTTCACTAGGTAAAGTAAGATTCAGCT,PBM binding z-score,[1],3.32
same,PBM binding z-score,[2],4.93
same,PBM binding z-score,[3],5.48
same,PBM binding z-score,[4],4.25
same,PBM binding z-score,[5],4.02
same,PBM binding z-score,[6],1.75
same,PBM binding z-score,[7],0.0953
same,PBM binding z-score,[8],3.34
same,PBM binding z-score,[9],3.61
CGTCCAAGGTCAATGCTAGGTCAGTGGAAGCATT,PBM binding z-score,[1],4.74
same,PBM binding z-score,[2],7.51
same,PBM binding z-score,[3],6.88
same,PBM binding z-score,[4],3.57
same,PBM binding z-score,[5],4.86
same,PBM binding z-score,[6],4.32
same,PBM binding z-score,[7],2.84
same,PBM binding z-score,[8],4.77
same,PBM binding z-score,[9],3.57
ACAGACAGGTGACTGAAGGTAACTCAGCTGGACG,PBM binding z-score,[1],0.000361
same,PBM binding z-score,[2],0.5
same,PBM binding z-score,[3],0.509
same,PBM binding z-score,[4],-0.793
same,PBM binding z-score,[5],0.654
same,PBM binding z-score,[6],1.94
same,PBM binding z-score,[7],-0.751
same,PBM binding z-score,[8],-0.404
same,PBM binding z-score,[9],-0.657
TCTAGCAGGCCAGAGGGTCACTGAAGAGGTACGG,PBM binding z-score,[1],2.72
same,PBM binding z-score,[2],2.74
same,PBM binding z-score,[3],1.97
same,PBM binding z-score,[4],-0.0936
same,PBM binding z-score,[5],2.63
same,PBM binding z-score,[6],1.7
same,PBM binding z-score,[7],-0.233
same,PBM binding z-score,[8],1.52
same,PBM binding z-score,[9],0.299
ACATACAGGTGAGTGAAGGTAACTCAGCTGGACG,PBM binding z-score,[1],0.773
same,PBM binding z-score,[2],1.2
same,PBM binding z-score,[3],0.903
same,PBM binding z-score,[4],0.0119
same,PBM binding z-score,[5],0.795
same,PBM binding z-score,[6],2.21
same,PBM binding z-score,[7],-0.215
same,PBM binding z-score,[8],0.0169
same,PBM binding z-score,[9],0.00472
CGTCCAAGGTCAGAGAGGTGAGTGAATGCCGAGT,PBM binding z-score,[1],3.85
same,PBM binding z-score,[2],4.7
same,PBM binding z-score,[3],5.44
same,PBM binding z-score,[4],3.06
same,PBM binding z-score,[5],3.79
same,PBM binding z-score,[6],3.81
same,PBM binding z-score,[7],2.28
same,PBM binding z-score,[8],4.78
same,PBM binding z-score,[9],2.26
CAAACTAGGTCACCGGAAGGGCAAAGTCCGCATG,PBM binding z-score,[1],4.57
same,PBM binding z-score,[2],6.48
same,PBM binding z-score,[3],5.56
same,PBM binding z-score,[4],1.21
same,PBM binding z-score,[5],3.68
same,PBM binding z-score,[6],3.42
same,PBM binding z-score,[7],1.7
same,PBM binding z-score,[8],3.81
same,PBM binding z-score,[9],1.33
ATCTCTAGGTAAAGTTCAGTAAAAGATCGATAGA,PBM binding z-score,[1],2.39
same,PBM binding z-score,[2],2.22
same,PBM binding z-score,[3],2.74
same,PBM binding z-score,[4],1.27
same,PBM binding z-score,[5],1.18
same,PBM binding z-score,[6],1.23
same,PBM binding z-score,[7],0.183
same,PBM binding z-score,[8],1.65
same,PBM binding z-score,[9],2.13
CCTAGTTAGTCAAGGTCACACACGCTATAGGTAC,PBM binding z-score,[1],4.28
same,PBM binding z-score,[2],4.36
same,PBM binding z-score,[3],4.31
same,PBM binding z-score,[4],2.45
same,PBM binding z-score,[5],4.3
same,PBM binding z-score,[6],4.27
same,PBM binding z-score,[7],4.29
same,PBM binding z-score,[8],4.26
same,PBM binding z-score,[9],3.3
TCTATTAGTTGATTAGGGCAACCCAAACAGCGGA,PBM binding z-score,[1],0.891
same,PBM binding z-score,[2],0.877
same,PBM binding z-score,[3],0.646
same,PBM binding z-score,[4],1.04
same,PBM binding z-score,[5],0.612
same,PBM binding z-score,[6],0.77
same,PBM binding z-score,[7],0.499
same,PBM binding z-score,[8],0.694
same,PBM binding z-score,[9],0.49
TCTATTAGTTGATGAGGGCAACCGAAACAGCGGA,PBM binding z-score,[1],1.27
same,PBM binding z-score,[2],0.771
same,PBM binding z-score,[3],0.907
same,PBM binding z-score,[4],1.31
same,PBM binding z-score,[5],1.06
same,PBM binding z-score,[6],1.68
same,PBM binding z-score,[7],0.938
same,PBM binding z-score,[8],1.15
same,PBM binding z-score,[9],1.35
ACTCGGAGGACGAAGGTCAGAGCTACGCCAGTGA,PBM binding z-score,[1],2.86
same,PBM binding z-score,[2],2.9
same,PBM binding z-score,[3],2.48
same,PBM binding z-score,[4],0.315
same,PBM binding z-score,[5],2.01
same,PBM binding z-score,[6],1.64
same,PBM binding z-score,[7],-0.396
same,PBM binding z-score,[8],1.15
same,PBM binding z-score,[9],0.109
ACTCAAAGTTCATCTAGGTAACGTAAGATATGCT,PBM binding z-score,[1],4.25
same,PBM binding z-score,[2],5.51
same,PBM binding z-score,[3],6.3
same,PBM binding z-score,[4],4.87
same,PBM binding z-score,[5],4.62
same,PBM binding z-score,[6],3.37
same,PBM binding z-score,[7],0.619
same,PBM binding z-score,[8],4.98
same,PBM binding z-score,[9],5.89
